Sampled rows, rich in hits. Any-hit rate of the full collection: about 21%.
Shiga inhibitor: Shiga toxin inhibition | Vero cells, Shiga toxin protein synthesis inhibition reporter | inhibition, % at 38.7 µM | 290,000 tested, 9.2% active | AID 2315; in the data active means inhibition mostly above about 28%, no sharp cut-off; inactive means mostly below about 43%; further: 0% is about no effect
Pf growth 96h: P. falciparum growth inhibition at 96 hour, primary screen for plastid delayed-death inhibitors | P. falciparum luciferase reporter growth, 96 h | AID 504834 | 320,000 tested, 6.9% active | Potency, µM (series often up to 28.7 µM), for the others: top-dose activity change, negative = inhibition, actives largely listed as inhibitors; further: potency means the concentration at half of the fitted maximal effect; on the % scale 0 is the no-effect control and ±100 the full control effect
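Parasite growth measured via integrated firefly luciferase reporter in P. falciparum. Infected erythrocytes at 2% hematocrit, 0.05% parasitemia final were treated 96 hours at 37 C under 5% CO2, and luminescence was read.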
CHX counter: counter-screen hit for Shiga toxin inhibitors, cycloheximide; cell reporter, cycloheximide protein synthesis inhibition counterscreen; AID 2314; 300,000 tested, 12% active; max response, %; in the data active means max response mostly above about 13%, no sharp cut-off; inactive means mostly below about 14%; further: read at 38.3 µM for the half of the compounds with a filed dose; 0% is about no effect
Pf growth 48h: P. falciparum growth inhibition at 48 hours (one generation); AID 504832; P. falciparum luciferase growth in erythrocytes, 48 h; 310,000 tested, 5.9% active; Potency, µM (highest dose often 28.7 µM), inactives show at the top dose activity change, negative = inhibition, actives largely listed as inhibitors; further: potency means the concentration at half of the fitted maximal effect; on the % scale 0 is the no-effect control and ±100 the full control effect
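Here the parasites carry a stable luciferase gene and grow inside erythrocytes in Albumax-based RPMI medium with compound for one erythrocytic cycle. Activity is scored as loss of luminescent signal.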
HCV inhibitor: HCV inhibition; AID 651820; Potency, µM (highest dose often 41.8 µM), for inactives: at the highest dose activity change, negative = inhibition, most hits filed as inhibitors; Huh7.5.1 HCVcc-Cre infection, luciferase reporter, 44 h; 340,000 tested, 3.4% active; further: potency means the concentration at half of the fitted maximal effect; on the % scale 0 is the no-effect control and ±100 the full control effect
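Whole-lifecycle infectious HCVcc-Cre system; cells 1,000/well, compound then virus (~0.5 moi) added 4 h after plating, 44 h culture. Luciferase read 15 sec following 15 min substrate incubation, room temp.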
HCMV antiviral: inhibitors of human cytomegalovirus | HFF cells, HCMV-luciferase reporter, 72 h; hits give low values | activity change, negative = inhibition, % at 57.5 µM | 410,000 tested, 4.5% active; in the data active means activity change below about -60%; inconclusive means no clear call, values can overlap the other calls; inactive means above about -39%; further: on the % scale 0 is the no-effect control and ±100 the full control effect
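Screen run at 2 compound doses on HFFs infected with reporter HCMV, MOI 1 PFU/cell. Luciferase activity from cell lysates at 72 h post infection gave inhibition relative to buffer-only and Salinomycin wells.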
* hit, by the source's call. Unless noted, the call rests on the fitted dose curve; in most records, active means well fitted inhibition curve with a large enough effect; inconclusive means small, poorly fitted or top-dose-only effect, or another doubt; inactive means no such curve, though single readings can be large or run the other way.

`CCOc1ccc(/C(O)=C2/C(=O)C(=O)N(CCN(CC)CC)C2c2cccs2)cc1` (stereo not drawn) gave Shiga inhibitor 50.6*, Pf growth 96h 30.1%, CHX counter 43.3*, Pf growth 48h 33.0%, HCV inhibitor 0.4% and HCMV antiviral 37.0.
Screening CCOc1ccc2nc(N(Cc3cccnc3)C(C)=O)sc2c1 returned HCMV antiviral 18.5.
`COC(=O)c1cc2sccc2n1CC(=O)Nc1cccc(SC)c1` gave Shiga inhibitor -5.4, Pf growth 96h 3.29µM*, CHX counter -2.3, Pf growth 48h -13.6%, HCV inhibitor -2.9% and HCMV antiviral -2.5.
`O=C1SC(SCc2ccccc2)=N/C1=C\c1ccco1` gave Shiga inhibitor 47.7*, CHX counter 23.5, Pf growth 48h 7.8%, HCV inhibitor inconclusive and HCMV antiviral 2.2.
COc1ccccc1CNC(=O)CSc1cc(C)[nH]c(=O)n1 was read as HCMV antiviral 2.5.
Screening O=C(CSc1nc(-c2ccccc2)nc2c1CCCC2)c1ccc(Cl)cc1 returned HCMV antiviral 6.7.
`COc1ccccc1CNCC(=O)Nc1ccc(N(C)C)cc1` gave Shiga inhibitor 110.8*, Pf growth 96h 100.4%, CHX counter 50.0*, Pf growth 48h 108.6%, HCV inhibitor 14.9% and HCMV antiviral 104.9.
For Cc1ccc(OCc2cc(C(=O)N3CCN(C4CCCC4)CC3)no2)cc1C the results were Shiga inhibitor 52.8*, Pf growth 96h -0.1%, CHX counter 41.7*, Pf growth 48h -0.9% and HCV inhibitor -24.2%.
`CCc1ccc(NC(=O)Nc2cnccn2)cc1` gave Shiga inhibitor 101.9*, Pf growth 96h 50.7%, CHX counter 46.8*, Pf growth 48h 124.9%, HCV inhibitor -14.3% and HCMV antiviral 26.7.
For CCCOc1ccc(C2C(=O)N(C3CCCCCC3)CC(=O)N2Cc2ccccc2OC)cc1OC (stereo not drawn) the results were HCMV antiviral -31.3.
Screening O=C(NC(=S)N1CCN(c2ccc(F)cc2)CC1)c1cccs1 returned Shiga inhibitor -2.4, Pf growth 96h -3.2%, CHX counter 2.8, Pf growth 48h inconclusive, HCV inhibitor inconclusive and HCMV antiviral -16.0.
For CC(=O)c1cccc(S(=O)(=O)N2CCCC(c3nc4c(nnn4Cc4ccc(C)cc4)c(=O)[nH]3)C2)c1 (stereo not drawn) the results were Shiga inhibitor -13.9, Pf growth 96h 28.5%, CHX counter -0.9, Pf growth 48h inconclusive, HCV inhibitor -0.1% and HCMV antiviral -28.3.
For COc1ccccc1C(=O)N1CCN(c2nc3cc(C)cc(C)c3cc2C#N)CC1 the results were HCMV antiviral -19.0.
Screening COc1ccc(/C=C/c2nnc(NC(=O)COc3cccc(C)c3)s2)cc1 returned Shiga inhibitor -2.9, Pf growth 96h inconclusive, CHX counter 9.4, Pf growth 48h 12.5%, HCV inhibitor 4.9% and HCMV antiviral -19.5.
Screening CCCOP(=O)(O)c1c([N+](=O)[O-])cc(C(F)(F)F)cc1[N+](=O)[O-] (tested in a mixture with another compound) returned Shiga inhibitor 42.0, Pf growth 96h -9.5%, CHX counter 14.3*, HCV inhibitor 17.7% and HCMV antiviral -23.0.
`CCSc1nnc2c(n1)OC(C)(C)Nc1ccccc1-2` gave Shiga inhibitor 65.1*, Pf growth 96h 15.0%, CHX counter 33.8*, Pf growth 48h 36.4%, HCV inhibitor 24.2% and HCMV antiviral 34.4.
`Cc1cccc(OCC(=O)N2CCN(c3nnc(-c4ccccc4)c4ccccc34)CC2)c1` gave Shiga inhibitor -3.3, Pf growth 96h inconclusive, CHX counter -0.6, Pf growth 48h inconclusive, HCV inhibitor inconclusive and HCMV antiviral -31.8.
For O=C(COC(=O)c1ccc(Cl)nc1)Nc1cccnc1Cl the results were Pf growth 96h 28.9%, Pf growth 48h 43.3%, HCV inhibitor 15.5% and HCMV antiviral 11.1.
For CC(C)c1nnc(SCC(=O)NC2CCCCC2)n1C the results were Shiga inhibitor -5.5, Pf growth 96h inconclusive, CHX counter -1.3, Pf growth 48h 10.6%, HCV inhibitor 12.2% and HCMV antiviral -26.4.
`O=C(NC(CSCc1ccccc1)C(=O)N/N=C/c1ccc(O)cc1O)c1ccc([N+](=O)[O-])cc1` (stereo not drawn) gave Shiga inhibitor 45.7, CHX counter 13.6, Pf growth 48h inconclusive, HCV inhibitor 10µM* and HCMV antiviral -6.9.

From PubChem
